This note sets out measurements from PubChem BioAssay (EPA / NIEHS).

One may read the AC50 as the concentration at which the activity in the assay is half-maximal.

Records with an inconclusive call do not appear. The source made the active and inactive calls. How the source made its calls: active means hit-call score of the fitted dose curve at least 0.9, where 1 is the maximum; inconclusive means response in the unintended direction; inactive means score below 0.9.

Read-out in the assay: organic anion transporter (SLCO1B1), SLCO1B1 (gene 10599)
The assay is described as follows: CLD_SLCO1B1_6hr: CellzDirect (CLD) Gene Expression Assay for organic anion transporter (SLCO1B1) at 6 hours (AID 2283668).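 Further: active means mRNA induction above DMSO baseline.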 In a few lines: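 Primary human hepatocytes dosed daily with test chemicals (multiple concentrations) in 0.2% DMSO vehicle; harvested at 6 h. SLCO1B1 mRNA quantified by qNPA chemiluminescence, fitted as gain-of-signal versus DMSO; cytotoxicity from phase-contrast morphology flagged alongside.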
As to `COP(=O)(OC)C(O)C(Cl)(Cl)Cl` (stereo not given), the outcome was inactive.
`CCOP(=S)(OCC)OC(Cl)C(Cl)(Cl)Cl` (stereo not given): the call was inactive.
On the same count and under the same terms, with `O=[N+]([O-])c1cc(C(F)(F)F)c(Cl)c([N+](=O)[O-])c1Nc1ncc(C(F)(F)F)cc1Cl` the entry was “inactive”; with `CCOP(=O)(NC(C)C)Oc1ccc(SC)c(C)c1` (stereo not given), “inactive”; with `C=C(C)[C@H]1Cc2c(ccc3c2O[C@@H]2COc4cc(OC)c(OC)cc4[C@@H]2C3=O)O1`, “inactive”.
The same measure, in the same setting: with `CC(C)N(C(=O)SCC(Cl)=C(Cl)Cl)C(C)C` the entry was “inactive”.
In the case of `CC[C@H](C)[C@H]1O[C@]2(C=C[C@@H]1C)C[C@@H]1C[C@@H](C/C=C(\C)[C@@H](O[C@H]3C[C@H](OC)[C@@H](O[C@H]4C[C@H](OC)[C@@H](NC)[C@H](C)O4)[C@H](C)O3)[C@@H](C)/C=C/C=C3\CO[C@@H]4[C@H](O)C(C)=C[C@@H](C(=O)O1)[C@]34O)O2`, the AC50 was 30.7 µM (active).
Take `COc1ccc(C(=CC(=O)N2CCOCC2)c2ccc(Cl)cc2)cc1OC`: the result was inactive.
As to `CC(COc1ccc(Oc2ccccc2)cc1)Oc1ccccn1` (stereo not given), the outcome was inactive.
With `CCOP(=O)(OCC)Oc1cc(C)nc(C(C)C)n1`, the call was inactive.
Still for that read-out and setting: the entry for `CSc1nnc(C(C)(C)C)c(=O)n1N` is “inactive”.
With `CCC(CC)Nc1c([N+](=O)[O-])cc(C)c(C)c1[N+](=O)[O-]`, the compound was classed as inactive.
`CCc1cccc(CC)c1N(COC)C(=O)CCl`: the outcome was inactive.
Still for that read-out and setting: with `CCCOc1nn(C(=O)NS(=O)(=O)c2ccccc2C(=O)OC)c(=O)n1C` the entry was “inactive”; with `CC(=NC#N)N(C)Cc1ccc(Cl)nc1`, “inactive”; with `Cc1ccn2nc(S(=O)(=O)Nc3c(F)cccc3F)nc2n1`, “inactive”.
Still for that read-out and setting: the entry for `CCCCOC(=O)c1ccccc1C(=O)O` is “inactive”; for `CC1=NNC(=O)N(/N=C/c2cccnc2)C1` it is “inactive”; for `COP(=O)(OC)OC(Br)C(Cl)(Cl)Br` (stereo not given) it is “inactive”.
For the compound `CNC(=O)ON=C(SC)C(=O)N(C)C`, the outcome was inactive.
